Test results as given in PubChem BioAssay AID778 (Sanford-Burnham Center for Chemical Genomics, 2007).
Among all 96,000 compounds or so, about 20,000 (21%) were called active.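 Rule for the calls: active = CYP2C19 inhibition above a set limit at 5 µM in the primary screen (cut at about 50% in these data); inactive = the rest.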 These entries were drawn from the full list.

What follows are molecules tested against Cytochrome P450 2C19 (Homo sapiens) (UniProt P33261) (assay: blockers of cytochrome P450 2C19 activity – biochemical, luminescence, ADME assay, primary screen (AID 778;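 note: plate controls were negative control wells for no effect and 2.5 mM tranylcypromine positive control for full effect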)). Details: CYP2C19 Supersomes, luciferin-H EGE luminescence, 30 min; at 5 µM; active compounds read high.
Sequence of Cytochrome P450 2C19 (Homo sapiens) (P33261 whole entry, looked up): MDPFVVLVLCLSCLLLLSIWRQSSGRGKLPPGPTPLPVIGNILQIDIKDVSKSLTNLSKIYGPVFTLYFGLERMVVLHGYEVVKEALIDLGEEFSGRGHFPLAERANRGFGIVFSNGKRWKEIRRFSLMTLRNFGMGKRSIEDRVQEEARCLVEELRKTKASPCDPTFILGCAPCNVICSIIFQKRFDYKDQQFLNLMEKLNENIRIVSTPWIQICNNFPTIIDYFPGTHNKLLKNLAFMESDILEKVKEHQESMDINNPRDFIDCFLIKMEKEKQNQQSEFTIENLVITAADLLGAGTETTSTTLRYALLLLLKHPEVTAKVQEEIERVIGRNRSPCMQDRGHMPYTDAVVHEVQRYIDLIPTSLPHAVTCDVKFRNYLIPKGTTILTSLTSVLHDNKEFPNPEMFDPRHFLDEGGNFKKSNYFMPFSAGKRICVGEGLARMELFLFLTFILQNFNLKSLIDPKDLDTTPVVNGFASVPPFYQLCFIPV
With CCOC(=O)CNC(=O)c1nn(-c2cccc(OC)c2)c(=O)c2ccccc12 the inhibition was 5.3% (inactive).
For Cc1ccc(C(=O)Nc2ccc3c(c2)OCO3)cc1S(=O)(=O)N1CCCCC1, the inhibition was 92.3% (active).
For CCCNC(=S)NC1CC2CCCC(C1)N2CC(C)C (stereo not given), the inhibition was 6.3% (inactive).
For COc1ccccc1C(=O)Nc1nc2nc(-c3ccccc3)cc(=O)n2[nH]1, the inhibition was 7.1% (inactive).
With COc1ccccc1NC(=O)CSc1nnc(-c2ccoc2C)n1CCc1ccccc1 the inhibition was 59.8% (active).
In the case of COc1ccc(C(=O)N(CCN2CCOCC2)CC(=O)NC2CCCC2)cc1OC, the inhibition is reported as -7.2% (inactive).
CCOC(=O)C1=C(CC)Nc2ccccc2N=C1NC(=O)c1cccc(S(=O)(=O)N2CCCC2)c1 was tested, and the inhibition was 54.2% (active).
For CCCC(=O)N1CCc2[nH]c3ccccc3c2C1, the inhibition was 25.3% (inactive).
With FC(F)(F)c1cc(-c2ccco2)nc(N2CCOCC2)n1 the inhibition was -16.1% (inactive).
In the case of N#Cc1nc(Cc2cccc3ccccc23)oc1NCc1ccc2c(c1)OCO2, the inhibition is reported as 48.7% (inactive).
In the case of CCC(=O)Nc1ccc(C(=O)Nc2cccc(OC)c2)cc1, the inhibition is reported as -0.7% (inactive).
In the case of Cc1c(NC(=O)CSc2cccc3cccnc23)c(=O)n(-c2ccccc2)n1C, the inhibition is reported as -13.9% (inactive).
With O=C(OCCO)c1cc(Cl)c(C(=O)OCCO)cc1Cl the inhibition was 15.6% (inactive).
In the case of Cc1ccc(C(=O)/C=C/c2c(C)nn(-c3ccccc3)c2Cl)cc1, the inhibition is reported as 76.2% (active).
O=P(c1cccs1)(c1cccs1)c1cccs1 was tested, and the inhibition was 7.9% (inactive).
For Cc1nnc(OCC(=O)NCCC2=CCCCC2)c2ccccc12, the inhibition was 55.2% (active).
Cc1ccc2nc(/C(C#N)=C\c3ccc(OC(=O)c4cccs4)cc3)[nH]c2c1 was tested, and the inhibition was 50.9% (active).
In the case of O=C(NCCCCc1ccccc1)C1CC(c2ccc([N+](=O)[O-])cc2)=NO1 (stereo not given), the inhibition is reported as 9.5% (inactive).
For Cc1nnc(SCC(=O)Nn2cnnc2)s1, the inhibition was 4% (inactive).
In the case of O=C(/C=C/c1cc2c(cc1Br)OCO2)NCc1ccc(Cl)cc1, the inhibition is reported as -11.1% (inactive).
With CC(C)CNC(=O)C1CCCN(S(=O)(=O)c2ccc(-n3cnnn3)cc2)C1 (stereo not given) the inhibition was -17.5% (inactive).
CCCS(=O)(=O)Nc1c(C(=O)O)[nH]c2ccccc12 was tested, and the inhibition was 11.8% (inactive).
In the case of Cc1ccc(N(CC(=O)Nc2cc(C)cc(C)c2)S(=O)(=O)c2cccc3nonc23)cc1, the inhibition is reported as 14.2% (inactive).
With O=C(N/N=C/C=C/c1ccccc1)C1CC1(c1ccccc1)c1ccccc1 (stereo not given) the inhibition was -19.2% (inactive).
With O=C1CC(Cc2ccccc2)C(=O)N1c1ccc(Cl)cn1 (stereo not given) the inhibition was 59.4% (active).
In the case of CCCOc1ccc(C2c3c(oc4cc(C)c(C)cc4c3=O)C(=O)N2CCCN2CCOCC2)cc1 (stereo not given), the inhibition is reported as 69.9% (active).
In the case of CC1(c2ccccc2Cl)NC(=O)N(CC(=O)NC(=O)NCc2ccco2)C1=O (stereo not given), the inhibition is reported as 22.5% (inactive).
For COC(=O)C1CCN(CC(N)=O)CC1, the inhibition was -8.8% (inactive).
In the case of Cc1cc(C)c2nc(NC(=O)c3ccc4c(c3)OCO4)sc2c1, the inhibition is reported as -1.4% (inactive).
With O=C(CN1C(=O)C2C3C=CC(C3)C2C1=O)NCC1COc2ccccc2O1 (stereo not given) the inhibition was 0.4% (inactive).
With CC(C)c1cc(C(=O)O)on1 the inhibition was -10.8% (inactive).
In the case of COc1ccc2[nH]c(=O)c(-c3noc(-c4ccc(F)cc4)n3)cc2c1, the inhibition is reported as -20.6% (inactive).
O=C(NC(C(=O)NCCN1CCOCC1)C12CC3CC(CC(C3)C1)C2)C1CCCCC1 (stereo not given) was tested, and the inhibition was -0.8% (inactive).
COC(=O)c1nc(NC(=O)c2ccc(Cl)cc2)n[nH]1 was tested, and the inhibition was -2.9% (inactive).
In the case of CCOC(=O)N1CCN(S(=O)(=O)c2cc(Br)cc3c2N(C(=O)C2CC2)CC3)CC1, the inhibition is reported as 30.1% (inactive).
For CCN(c1ccccc1)S(=O)(=O)c1ccc(N)cc1, the inhibition was 12.9% (inactive).
CCN1CCCC1Cn1cnc2c([nH]c3cc(OC)ccc32)c1=O (stereo not given) was tested, and the inhibition was -3.7% (inactive).
With CCOC(=O)[C@H]1CCC[C@@H](NS(=O)(=O)c2ccc(NC(C)=O)cc2)C1 the inhibition was 57.9% (active).
With CCOC(=O)c1c(N)c(C#N)nn1-c1ccccc1C(=O)OC the inhibition was 25.3% (inactive).
In the case of COc1ccc(C)cc1S(=O)(=O)NCCc1ccccc1, the inhibition is reported as 54.1% (active).
O=[n+]1c2c(n([O-])c3cc(Br)ccc31)CCC2 was tested, and the inhibition was 21% (inactive).
For Cc1ccc(F)cc1NC(=O)c1cccc(N(C)C)c1, the inhibition was 8.6% (inactive).
In the case of COCc1cc(C)nc2sc3c(=O)n(-c4cccc5ccccc45)nnc3c12, the inhibition is reported as 24.5% (inactive).
O=C(Cc1nn[nH]n1)NCCC1=CCCCC1 was tested, and the inhibition was -1.9% (inactive).
In the case of CCCC(=O)Nc1cccc(-c2cn3ccsc3n2)c1, the inhibition is reported as -11.8% (inactive).
In the case of O=c1oc2cc(O)ccc2cc1-c1ccc(F)cc1, the inhibition is reported as 32.1% (inactive).
For CNC(=S)NNC(=O)c1sccc1OCc1ccccc1, the inhibition was 20.4% (inactive).
Clc1ccc(-c2cc(COc3ccccc3)no2)cc1Cl was tested, and the inhibition was 10.4% (inactive).
O=C1c2ccccc2C(=O)c2c1cccc2N1CCN(CCO)CC1 was tested, and the inhibition was 1.4% (inactive).
In the case of O=C(/C=C/Nc1ccccc1)c1cnc(-c2ccccc2)s1, the inhibition is reported as 0.3% (inactive).
COc1ccc(C(C(O)C(=O)c2c[nH]c3ccccc23)N2CCN(c3ccccc3)CC2)cc1 (stereo not given) was tested, and the inhibition was 28.5% (inactive).
Cc1cc(NC(=O)CN2CCCC(C)C2)n(-c2nc3ccccc3s2)n1 (stereo not given) was tested, and the inhibition was -3.6% (inactive).
CCC(C(=O)NCc1ccc(OC)cc1)n1nc(C)n2c(cc3occc32)c1=O (stereo not given) was tested, and the inhibition was 58.8% (active).
In the case of Cc1ccc(SCC(=O)NC(=O)NCc2ccco2)c(C)c1, the inhibition is reported as 27% (inactive).
In the case of COc1ccc(CN2C(=O)CN=C2Nc2ccc(C)cc2C)cc1, the inhibition is reported as 82.7% (active).
CCCCCN1CC(O)=C(c2ccccc2)C1=N was tested, and the inhibition was -0.3% (inactive).
In the case of OC(COc1ccccc1)Cn1cc(Br)cn1 (stereo not given), the inhibition is reported as 54.1% (active).
With CCN(CC)C(=O)CSC1c2ccccc2C(=O)N1c1ccccc1 (stereo not given) the inhibition was 49.3% (inactive).
For CCSc1nc(C)nc2c1oc1ccccc12, the inhibition was 15.2% (inactive).
For O=C1c2ccccc2C(=O)N1Cc1cc(-c2ccccc2Cl)no1, the inhibition was 37.2% (inactive).
In the case of CCN(CC)S(=O)(=O)c1ccc2nc(COC(=O)c3n[nH]c4ccccc34)[nH]c2c1, the inhibition is reported as 9.5% (inactive).
In the case of CCOC(=O)c1cccc(NC(=O)CN(c2ccc(C)cc2)S(=O)(=O)c2c(C)noc2C)c1, the inhibition is reported as 17.3% (inactive).
In the case of Cc1cccc(N(CC(O)CN(C)C)S(=O)(=O)c2ccccc2)c1 (stereo not given), the inhibition is reported as -5.2% (inactive).
In the case of CCCC(=O)N=c1sc2cccc(F)c2n1C, the inhibition is reported as 44.7% (inactive).
In the case of O=C(CSc1nc(C2CC2)nc2ccccc12)Nc1ccc2c(c1)OCCO2, the inhibition is reported as 19.7% (inactive).
